In the library only some 3.5% were active in any assay of this set; here they are far more common.
BoNT-A LC inh2 – BoNT A light chain protease inhibition; multiplex microsphere protease substrate cleavage, flow cytometry; inhibition, % at 10 µM; hit rate 0.17% among 360,000
BoNT F protease – BoNT F light chain protease inhibition. inhibition, % at 10 µM. Multiplex microsphere protease cleavage assay, flow cytometry. hit rate 0.22% among 360,000; in the data active = inhibition above about 35%, passing the limit was not always enough; inconclusive = no clear call, values can overlap the other calls
Anthrax LF inh2 – blocks Bacillus anthracis lethal factor protease; AID 588501; inhibition, % at 10 µM; hit rate 0.12% among 360,000; multiplex microsphere protease cleavage assay, LF
Autofluor counter – counter-screen for toxin protease inhibitors: compound fluorescence. hit rate 3.1% among 360,000. compound autofluorescence counterscreen, microsphere flow cytometry; hits give high values. AID 624483. fluorescence intensity (concentration not given with the values); in the data active = fluorescence intensity above about 16000; inconclusive = no clear call, values can overlap the other calls
Vc quorum ag – quorum light induction in luxS cqsA deficient V. cholerae. V. cholerae BH1578 lux reporter, luminescence, 6 h. activation, % at 18.7 µM. hit rate 0.16% among 350,000. AID 588436; in the data active = activation mostly above about 9.7%, no sharp cut-off; inconclusive = no clear call, values can overlap the other calls; inactive = mostly below about 3.7%
Of the large screens only hits and unclear results are named; the others gave an inactive call. Rule as the data show it, unless noted: active = inhibition above about 30%; inconclusive = no clear call, values can overlap the other calls; inactive = below that.

CCc1ccc(OCC(=O)Nc2ccc3c(c2)COC3=O)cc1	none
CCN1/C(=C/C=C/c2oc3ccc(-c4ccccc4)cc3[n+]2CC)Oc2ccc(-c3ccccc3)cc21	BoNT-A LC inh2 43, Autofluor counter 70271
COc1ccc2c(C)cc(SCc3c(C)noc3C)nc2c1	Autofluor counter 22377
CC(=O)NCCn1c(SCc2ccccc2C)nc2ccccc2c1=O	none (no result: Vc quorum ag)
COC(=O)[C@H](Cc1ccccc1)NC(=O)NCc1ccccc1	none (no result: BoNT-A LC inh2, BoNT F protease, Anthrax LF inh2, Autofluor counter)
CCOC(=O)COc1ccc2c(c1)C(=O)CC(C)(C)O2	Autofluor counter 21356
Clc1ccc(/C=N/N2CCN(Cc3ccccc3)CC2)cc1	none (no result: BoNT-A LC inh2, BoNT F protease, Anthrax LF inh2, Autofluor counter)
CCCc1nc2oc3c(OC)ncnc3c2c2c1COC(C)(C)C2	Autofluor counter 19420
O=C(NCC(=O)N1CCC(Cc2ccccc2)CC1)c1ccc(Cl)cc1	BoNT-A LC inh2 inconclusive, Anthrax LF inh2 inconclusive, Autofluor counter inconclusive
c1nc(N2CCCC2)c2[nH]cnc2n1	BoNT-A LC inh2 inconclusive, Autofluor counter 23416
Cc1ccc2nc(Cl)c(/C=N/n3c(C)nnc3C)cc2c1	none
O=C1CC(c2cccc(F)c2)SC(N(c2ccccc2)c2ccccc2)=N1 (stereo unspecified)	Autofluor counter 23403
CCOC(=O)c1cnc(-n2cc(C)cn2)nc1Nc1ccccc1OCC	Autofluor counter 23982
O=C1c2cnc3nc(SCc4ccccc4)nn3c2CC2c3ccccc3CCN12 (stereo unspecified)	Autofluor counter 22144
Nc1ccc2c(c1)oc1ccccc12	Autofluor counter 22331
CCOC(=O)C1CCN(C(=O)COC(=O)CNC(=O)c2ccc(OC)cc2)CC1	none
Cn1cnnc1SCC(=O)Nc1ncc([N+](=O)[O-])s1	none
COC(=O)c1scc(C)c1N/N=C(\C)c1cc(F)c(Cl)cc1F	Autofluor counter 16330
CCOC(=O)c1[nH]c(C)c(C(=O)C(C)C)c1C	Autofluor counter 16910
COc1ccc(C2=NOC3(CC(=O)N(c4ccc(C)cc4)C3=O)C2)c(OC)c1 (stereo unspecified)	Autofluor counter 22248
CCc1ccc(NC(=O)c2ccnc(C(C)(C)C)c2)cc1	Autofluor counter 24202
CCOP(=O)(OCC)C(NC(=O)c1cccs1)c1ccccc1 (stereo unspecified)	none
ON=C1c2ccccc2-c2ccccc21	none
O=C1c2cccc3c(N4CCCCC4)ccc(c23)C(=O)N1CCO	none
Cc1ccc(C(=O)CSc2nnc(-c3c[nH]c4ccccc34)o2)cc1	BoNT-A LC inh2 inconclusive, Autofluor counter 19814
Cc1ccccc1NC(=O)c1cccc(N2C(=O)C3CCC(C)CC3C2=O)c1 (stereo unspecified)	none
COc1ccc(N(CC(=O)N2CCc3ccccc32)S(=O)(=O)c2c(C)nn(C)c2C)cc1	none
COc1ccccc1S(=O)(=O)Cc1ccc(C(=O)NCCN2CCCC2)o1	Autofluor counter 22371
COc1ccc(NC(=O)c2ccc(S(=O)(=O)N3CCOCC3)cc2)c(OC)c1	Autofluor counter 24065
CC(C)S(=O)(=O)C/C(N)=N/OC(=O)c1cc(Cl)cc(Cl)c1	BoNT F protease inconclusive
Cc1nc(S/C(=C/c2ccc(OCc3ccc(C(=O)O)cc3)cc2)C(=O)O)n[nH]1	none
O=C(COC(=O)/C=C/c1ccc(OC(F)F)cc1)NC1CCCCCCC1	none
C=CCC[C@H](Cc1ccc(F)cc1)C(=O)OC[C@@H](Cc1c[nH]c2ccccc12)NC(=O)[C@@H](CC=C)CC(=O)NCCO	none
COc1cc(S(=O)(=O)N2CCOCC2)ccc1NC(=O)COC(=O)CC12CC3CC(CC(C3)C1)C2	Autofluor counter 24036
Cc1nc2ccc(NC(=O)c3cccc(C(F)(F)F)c3)cc2o1	Autofluor counter 22143
COc1ccc(CCNC(=O)c2ccc(CS(=O)(=O)c3ccc(C)cc3)o2)cc1OC	none
COc1cc(/C=N\Nc2nc(-c3ccc(C)cc3)c(NC(C)=O)s2)ccc1O	none
CCOc1cc(C(=O)CCC(=O)OCC(=O)Nc2ccc(F)cc2)ccc1O	none (no result: BoNT-A LC inh2, BoNT F protease, Anthrax LF inh2, Autofluor counter)
COc1ccc(C(OC(=O)c2c(C)noc2C)C(=O)NC2CCCC2)cc1 (stereo unspecified)	Autofluor counter 19678
C[C@H](CO)N1C[C@H](C)[C@@H](CN(C)C(=O)NC2CCCCC2)Oc2ccc(NC(=O)Nc3ccccc3)cc2C1=O	none
Cc1cccc(NC(=O)CSc2nnc(-c3ccc(S(=O)(=O)N4CCOCC4)cc3)n2C)c1	Autofluor counter 16637
COc1ccc(NCc2nnc(SCc3ccc(Cl)cc3)n2-c2ccccc2)cc1	none
CCC(=O)N(CC)C1=C(O)c2ccccc2C(=O)C1=O	Autofluor counter 20676
CCC(=O)N(Cc1ccc(C)cc1)Cc1cc2cc3c(cc2[nH]c1=O)OCO3	Autofluor counter 23631
Cc1ccc(OCCNC(=O)c2ccccc2F)cc1	none
COc1ccc(CN2CCN(C(=O)CC(C)C)CC2)cc1Br	none
O=C(Nc1ccc(C(F)(F)F)cc1)C1CCCN1S(=O)(=O)c1cccc2cccnc12 (stereo unspecified)	Autofluor counter 16378
Cc1ccc(NC(=O)CCn2c(=O)[nH]c3ccsc3c2=O)cc1F	none
CNC(=O)CN1C(=O)NC(Cc2c[nH]c3ccccc23)C1=O (stereo unspecified)	none
Nc1cc(N)nc(SCC(=O)N2CCCCC2)n1	none
C=CCn1c(CCNC(=O)c2cccs2)nnc1SCC(=O)Nc1cccc(F)c1	Autofluor counter 17039
CCCCOc1ccc(C(=O)NCC(=O)NCCOc2ccccc2OC)cc1	none
CSc1ccc(CN2CCC(n3nccc3NC(=O)c3ccccc3C)CC2)cc1	none
CC(C)CN(Cc1cc2ccccc2[nH]c1=O)C(=O)c1cccnc1	BoNT-A LC inh2 inconclusive, Autofluor counter 22057
CC(NC(=O)c1cccs1)c1ccc2c(c1)OCO2 (stereo unspecified)	Autofluor counter 20040
O=C(N=C1SC2CS(=O)(=O)CC2N1c1ccc(Cl)cc1Cl)C1CC1 (stereo unspecified)	none
CCC(=NCc1ccco1)c1c(C(F)(F)F)[nH]n(-c2nc3ccccc3s2)c1=O	none
CC1CCCN(CCOCCOc2ccc(Cl)cc2Br)C1 (stereo unspecified)	Autofluor counter 21666
O=C(N/N=C/c1ccccc1)c1n[nH]c2c1CCCC2	none
O=C(Nc1ccc(S(=O)(=O)Nc2ncccn2)cc1)c1ccc(Br)s1	Autofluor counter 16878
Cc1[nH]n(-c2ccc([N+](=O)[O-])cc2)c(=O)c1C=NCCN1CCN(C(=O)c2ccc(F)cc2)CC1	BoNT-A LC inh2 inconclusive, Autofluor counter 20052
CCOC(=O)c1ccccc1NC(=O)C1CC(=O)N(C2CCCC2)C1 (stereo unspecified)	none
c1ccc(Sc2ncccn2)nc1	BoNT-A LC inh2 inconclusive, BoNT F protease inconclusive
O=C(Nc1ccc(F)c(Cl)c1)c1ccc2sc([C@@H]3O[C@H](CO)[C@H](O)[C@H](O)[C@H]3O)nc2c1	none
CCOC(=O)C1=C(Cc2ccc(F)cc2)C(=O)c2ccccc2C1=O	Autofluor counter 23756
O=C(Nc1ccccn1)c1ccc2ccccc2c1O	none
CSc1ncccc1C(=O)Nc1cc(Cl)ccc1N1CCOCC1	none (no result: BoNT-A LC inh2, BoNT F protease, Anthrax LF inh2, Autofluor counter)
CCOC(=O)c1[nH]c(C)c(C(=O)Nc2ccc(C)c(Cl)c2)c1C	Autofluor counter 21453
CN1C(=O)NC(NC(=O)c2ccncc2)(C(F)(F)F)C1=O (stereo unspecified)	none
